Screening results: PubChem, Columbia University Molecular Screening Center
VCAM1 pot: enhances TNF alpha induced VCAM1 expression in HUVEC | HUVEC TNFa-stimulated VCAM-1 immunofluorescence, high-content imaging; scaled per plate to unstimulated/TNFa-only wells | activation, % at 2 µM | 0.19% of 93,000 active;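 active = activation above the screen mean plus 3 SD, with well images confirming the hit on visual review, cut at about 28% in these data, passing the limit was not always enough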;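 note: signal is the number of cytoplasmic VCAM-1 stained grains per positive cell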
VCAM1 pot confirm: potentiators of TNFa-induced VCAM1 expression, confirmation, imaging, HUVEC, triplicate retest. 230 tested, under 10 active. HUVEC TNFa-stimulated VCAM-1 immunofluorescence imaging. activation, % at 2 µM. shares compounds with VCAM1 pot;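 active = activation above 30% in triplicate retests at 2 µM, then confirmed by visual review of the well images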
Of the large screens only hits and unclear results are named; the others gave an inactive call (follow-up assays come after a bar, where shown). The entries come from a sample that favours hits as a whole.

O=C(Nc1ccc(-c2nc3ccccc3o2)cc1)c1ccc2c(c1)OCO2	VCAM1 pot inconclusive | VCAM1 pot confirm inactive
O=C(NCc1ccco1)c1ccc(CS(=O)(=O)Cc2ccc(Cl)cc2)o1	none
Cc1ccc(OCc2nnc(SCC(=O)N3CCOCC3)n2C)cc1	none
CCOn1c(SCC)nc2ccccc2c1=O	none
CCOC(=O)N1CCN(C(=O)c2ccccc2NC(=O)COc2ccccc2C)CC1	none
Cn1c(NCc2c[nH]c3ccccc23)nc2ccccc21	none
Cc1sccc1C1C(C#N)=C(N)SC(N)=C1C#N	none
CCOc1ccc(N(CC(=O)N2CCN(c3ccccc3)CC2)S(=O)(=O)c2c(C)noc2C)cc1	none
CC1CCCC(N2CCN(C(=O)c3cccc(F)c3)CC2)C1 (stereo unspecified)	none
N=c1c2c(-c3ccccc3)c(-c3ccccc3)n(Cc3ccccc3)c2ncn1CCCn1ccnc1	none
COc1ccccc1NC(=O)C1=C(C)NC(SCC(=O)c2ccc(C)cc2)=C(C#N)C1c1ccco1 (stereo unspecified)	none
CCN1CCCC1CNC(=O)Cn1cnc2sc(C)c(S(=O)(=O)N3CCC(C)CC3)c2c1=O (stereo unspecified)	VCAM1 pot 48.1 | VCAM1 pot confirm inactive
O=C(CCn1nnc(-c2cccs2)n1)N1CCc2ccccc2C1	VCAM1 pot 35.5 | VCAM1 pot confirm inactive
COCCNC(=O)Nc1ccc2nc(-c3cccs3)c(-c3cccs3)nc2c1	none
CC(C(=O)NCC1CCCO1)N(C(=O)c1snc(C(N)=O)c1N)c1ccccc1 (stereo unspecified)	VCAM1 pot 40 | VCAM1 pot confirm inactive
CN(c1ccc(C(=O)NCc2ccc3c(c2)OCO3)cc1)S(C)(=O)=O	none
Cc1cc(C(=O)NN=C2C3CC4CC(C3)CC2C4)c2ccccc2n1	none
CCOC(=O)c1c(C)c(C(=O)N2CCc3ccccc3C2)c(C)n1CC	none
CCOC(=O)C1C(=O)CC(C)(O)C(C(=O)OCC)C1c1cc(Br)ccc1OC (stereo unspecified)	none
CCOc1cc(N2CCOCC2)c(OCC)cc1NC(=O)CC12CC3CC(CC(C3)C1)C2	none
O=C(CSc1nnc2scc(-c3ccc(Cl)cc3)n12)NCc1ccc2c(c1)OCO2	none
CC(Sc1nnc(-c2cccs2)n1-c1ccccc1)C(=O)NCc1ccco1 (stereo unspecified)	none
COc1cc(C2CC(=O)C=C(O)C2)cc(OC)c1OC (stereo unspecified)	none
O=CN(Cc1ccco1)C1(C(=O)NC2CCCCC2)CCCCC1	VCAM1 pot 37 | VCAM1 pot confirm inactive
COc1ccc(CNC(=O)c2sc(=S)n(-c3ccc(OC)cc3)c2N)cc1	none
c1ccc(-c2cc(N3CCCCCC3)n[nH]2)cc1	none
Cc1n[nH]c(=S)c2nn(-c3ccccc3F)c(C)c12	VCAM1 pot 55.2 | VCAM1 pot confirm inactive
Cc1nn(C)c(Oc2cccc(Cl)c2)c1C(=O)O	none
CC1(C)N=C(/C=N/O)C=[N+]1[O-]	none
CCOCC(=O)N1CCc2ccccc21	none
COc1ccc(CN(C(=O)CNC(=O)c2ccco2)C(C(=O)NC2CCCC2)c2ccco2)cc1 (stereo unspecified)	none
CCN(C1CCCCC1)S(=O)(=O)c1cn(C)c(=O)n(C)c1=O	none
CN1CCN(S(=O)(=O)c2ccc(Sc3nnc(-c4cccs4)n3-c3ccccc3)nc2)CC1	VCAM1 pot 58.7 | VCAM1 pot confirm inactive
Cc1cccc(NC(=O)c2sc3nc(-c4ccccc4)cn3c2C)n1	VCAM1 pot 41.6 | VCAM1 pot confirm inactive
O=C(NCCCNC(=O)c1ccco1)c1ccco1	none
Cn1cccc1Cc1nnc(SCC(=O)N2CCCCCC2)n1-c1ccc(F)cc1	none
Cc1nc(-c2ccccc2)cc(N2CCCC2)n1	VCAM1 pot 61 | VCAM1 pot confirm inactive
CCc1ccccc1N(C(=O)Cn1nnc2ccccc21)C(C(=O)NCCOC)c1ccco1 (stereo unspecified)	none
CCC(=O)NC(Nc1cccc(C)n1)(C(F)(F)F)C(F)(F)F	none
O=C(NCc1ccco1)c1cc2c(s1)CCCCC2	none
Cc1ccc(-c2noc(-c3cc4ccccc4oc3=O)n2)cc1	none
Brc1ccc(NCc2cccc3ccccc23)nc1	VCAM1 pot 31 | VCAM1 pot confirm inactive
Cc1cc(=O)n2[nH]c(-c3ccc(Cl)cc3)cc2n1	none
COc1ccccc1CNCc1ccc(OC)c(OC)c1OC	none
CC(C)(C)c1cc(C(=O)O)nn1-c1ccccc1	none
O=C(CCN1CCc2ccccc21)c1ccc2c(c1)OCCO2	VCAM1 pot 67 | VCAM1 pot confirm inactive
O=C(Nc1cccc2ccccc12)N1CCc2ccccc2C1	none
CCOc1ccc(Br)cc1S(=O)(=O)Nc1ccccc1N1CCOCC1	VCAM1 pot 92.5 | VCAM1 pot confirm inactive
O=C(Nc1ccc2nsnc2c1)c1ccc2c(c1)OCO2	none
Cc1[nH]nc(-c2ccc(OCc3cnn(-c4ccccc4)c3)c(C)c2O)c1Oc1ccccc1	none
Cc1ccc(-c2nn(-c3ccccc3)cc2C2CC(c3cccs3)=NN2C(=O)CCCC(=O)O)cc1 (stereo unspecified)	VCAM1 pot 30.5 | VCAM1 pot confirm inactive
CCOc1ccc(C2/C(=C(/O)c3ccc(OC)cc3)C(=O)C(=O)N2c2cc(C)on2)cc1OC (stereo unspecified)	VCAM1 pot 57.6 | VCAM1 pot confirm inactive
O=C(c1cn(-c2ccccc2)nc1-c1cccs1)N1CCN(c2ccccn2)CC1	none
O=C(CC(c1ccccc1)c1ccccc1)NCC1CCCO1 (stereo unspecified)	none
CCc1ccc2[nH]c3nc(SCC(=O)NNC(=O)c4ccc(C(C)(C)C)cc4)nnc3c2c1	none
O=C(NCc1ccccc1)c1c(F)c(F)c(F)c(F)c1F	none
CCOC(=O)Cc1csc(NC(=O)c2cccnc2)n1	none
CCOC(=O)Cc1csc(/C(=N/O)C(N)=O)n1	none
CNc1nnc(CSc2nc3ccccc3s2)s1	none
O=C1CC(c2ccccc2)CC(O)=C1C=NCc1ccccc1 (stereo unspecified)	none
